50 molecules from PubChem BioAssay AID720641 (ICCB-Longwood Screening Facility, Harvard Medical School, 2013) can be followed below.

The nature of the test: Staphylococcus aureus RN4220 growth blockers – two temperatures, LtaS inhibitor project, primary screen (AID 720641). Conditions: S. aureus RN4220 growth, OD600, 20 h, 42 °C, stronger effect = lower value.

The whole screen tested about 170,000 compounds, of which about 900 (0.53%) were called active.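 How the source made its calls: active means relative growth at most 50% at the other temperature and 20+ points below 30 °C, or under 10% at both; inactive means the rest, inconclusive results apart.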 Many of the other results were omitted from the sample, so actives are more common in it than they were.

Regarding `O=C(Nc1ccc(Cl)c(Cl)c1)Nc1ccnn1C1CCCCC1`, the relative growth is -0.5% (active). Also, the relative growth (measured here: growth at 30 °C) is -0.69%.
The matching figures for `CCOC(=O)C1=C(C)Nc2[nH]c(=O)[nH]c(=O)c2C1c1ccccc1` (stereo not given): 94.1% (inactive) and 92.8%.
Taken in the same sequence, the figures for `CCCCNC(=O)c1cc(-c2ccc(Cl)c(Cl)c2)on1` were 100% (inactive) and 88%.
Taken in the same sequence, the figures for `O=C(Cc1n[nH]c(=O)c2ccccc12)N/N=C/c1ccc(-c2ccc(Br)cc2)o1` were 95.6% (inactive) and 86.9%.
Turning to `COc1ccc(OCCN2C(=O)c3ccccc3S2(=O)=O)cc1`, the relative growth was 102% (inactive). For the same molecule, the relative growth (measured here: growth at 30 °C) turned out to be 95%.
Taken in the same sequence, the figures for `Cc1cc(SCc2ccc(F)cc2)c(C)cc1Cl` were 105% (inactive) and 102%.
For `O=S(=O)(NC1CCCC1)c1ccc(S(=O)(=O)N2CCN(c3ncccn3)CC2)cc1`, the relative growth was 100% (inactive). Also, the relative growth (measured here: growth at 30 °C) turned out to be 79.4%.
Taken in the same sequence, the figures for `COCCCn1c(C)cc(C(=O)CSc2ncnc3ccccc23)c1C` were 136% (inactive) and 92.1%.
Taken in the same sequence, the figures for `CC1=CC(=O)C=CC1=N/C(=N\S(=O)(=O)c1ccc(C)cc1)c1ccccc1` were 104% (inactive) and 57.7%.
Take `O=C1COc2ccc(C3=Nn4c(nnc4-c4ccncc4)SC3)cc2N1`: the relative growth is 97.9% (inactive). The relative growth (measured here: growth at 30 °C) turned out to be 85.9%.
The matching figures for `COCCn1c(SC)nc2c(c1=O)SCC2`: 96% (inactive) and 94.8%.
The matching figures for `Nc1cc(C(F)(F)F)ccc1-n1cccn1`: 92.8% (inactive) and 95.4%.
Turning to `CCOC(=O)OC(C)OC(=O)C1N2C(=O)C(NC(=O)[C@H](N)c3ccccc3)C2SC1(C)C` (stereo not given in full), the relative growth was -1.14% (active). Further, the relative growth (measured here: growth at 30 °C) amounted to -0.8%.
Taken in the same sequence, the figures for `Cc1ccc(S(=O)(=O)N(C)c2ccc(OCC(=O)N3CCN(c4ncccn4)CC3)cc2)cc1` were 105% (inactive) and 95.7%.
The matching figures for `Cc1ccc(-n2c(C)ccc2C)cc1`: 97.4% (inactive) and 101%.
The matching figures for `NC(=O)N/N=C1/C=C(c2ccccc2)C(O)(c2ccccc2)C1` (stereo not given): 109% (inactive) and 91.3%.
In the case of `CC(C)(C)c1cc(Cl)c(O)c(NC(=O)c2cncc(Br)c2)c1`, the relative growth is 112% (inactive). The relative growth (measured here: growth at 30 °C) amounted to 87.7%.
`Cn1c(-c2ccc(C(=O)c3ccccc3)s2)nc2ccccc21`: the relative growth was 101% (inactive). The relative growth (measured here: growth at 30 °C) came out at 95.7%.
Taken in the same sequence, the figures for `CC1CCCCN1S(=O)(=O)c1ccc(C(=O)Nc2nnc(-c3cccs3)o2)cc1` (stereo not given) were 2.04% (active) and 1.82%.
Taken in the same sequence, the figures for `O=C(O)CCCC(=O)Nc1cc(C(F)(F)F)cc(C(F)(F)F)c1` were 101% (inactive) and 71.5%.
Regarding `Oc1ccc(SSc2ccc(O)cc2)cc1`, the relative growth was 3.56% (active). Under “measured here: growth at 30 °C”, the relative growth was 3.94%.
The matching figures for `Oc1c(Cl)cc(Cl)c(Cl)c1Cc1c(O)c(Cl)cc(Cl)c1Cl`: -0.02% (active) and -0.87%.
The matching figures for `CCOC(=O)N1CCC(N2Cc3cccc(C(=O)NC4CCN(Cc5ccccc5)CC4)c3C2=O)CC1`: 92.7% (inactive) and 86.6%.
The matching figures for `COc1ccc(OCCn2c(S(=O)(=O)Cc3ccccc3)nc3ccccc32)cc1`: 132% (inactive) and 101%.
Consider `Cc1ccccc1OCC(=O)Nc1cc(Sc2ccccn2)cc(S(=O)(=O)c2ccccc2)c1`, for which the relative growth is 103% (inactive). For the same molecule, the relative growth (measured here: growth at 30 °C) came to 88.5%.
The matching figures for `CC(C)CC(=O)n1c(=O)oc2ccccc21`: 96.6% (inactive) and 101%.
`NC(=O)c1ncoc1-c1cccc(Cl)c1`: the relative growth is 108% (inactive). For the same molecule, the relative growth (measured here: growth at 30 °C) came to 76%.
Taken in the same sequence, the figures for `COc1ccc(C2=NC(C)(C)N(CC(=O)Nc3ccccc3)C2=O)cc1` were 115% (inactive) and 93.8%.
Taken in the same sequence, the figures for `COc1ccccc1NC(=O)Oc1ccc2ccncc2c1` were 105% (inactive) and 97.9%.
Taken in the same sequence, the figures for `O=C(CN1C(=O)/C(=C/c2ccccc2)Sc2ccccc21)N1CCCC1` were 109% (inactive) and 98.3%.
For the molecule `Cn1c(NC(=O)c2ccccc2)nc2ccccc21`, the relative growth was 9.06% (active). Moreover, the relative growth (measured here: growth at 30 °C) was 0.29%.
Taken in the same sequence, the figures for `COc1cc(NC(=O)c2cc3ccc4cccnc4c3[nH]2)cc(OC)c1OC` were 90.5% (inactive) and 89.8%.
Taken in the same sequence, the figures for `CCCNS(=O)(=O)c1ccc(N2CCCCS2(=O)=O)cc1` were 101% (inactive) and 93.7%.
`O=C(OCCN1CCCCC1)c1cccc(COc2ccc3ccccc3c2)c1`: the relative growth was 102% (inactive). Besides, the relative growth (measured here: growth at 30 °C) was found to be 83%.
The matching figures for `Cc1ccc(NC(=O)CC2SC(=Nc3ccc(S(N)(=O)=O)cc3)NC2=O)cc1` (stereo not given): 100% (inactive) and 94.2%.
The matching figures for `C=CCNC(=O)c1ccc(S(=O)(=O)N(CC)c2ccccc2)cc1`: 99.8% (inactive) and 91%.
Consider `c1ccc2c(c1)CC(Nc1ccc3cn[nH]c3c1)C2`, for which the relative growth is 1.74% (active). For the same molecule, the relative growth (measured here: growth at 30 °C) worked out at 1.83%.
Regarding `CN1CCC(N(C)C(=O)Nc2c[nH]c3ccccc23)CC1`, the relative growth was 3.18% (active). Moreover, the relative growth (measured here: growth at 30 °C) is 6.3%.
Taken in the same sequence, the figures for `Cc1ccc2nc(Nc3ccccc3)cc(C)c2c1` were 75.4% (inactive) and 74.3%.
The matching figures for `CCn1c(CSc2nc3ccccc3s2)nnc1SC(C)C(=O)Nc1ccc(N(C)C)cc1` (stereo not given): 116% (inactive) and 97.9%.
The matching figures for `O=C(Nc1cccc(-c2nc3ccccc3o2)c1)c1cccc(OCc2ccccc2)c1`: 124% (inactive) and 93.3%.
Take `CCOC(=O)N1CCC(N(CCOC)C(=S)Nc2ccccc2F)CC1`: the relative growth is 83.6% (inactive). The relative growth (measured here: growth at 30 °C) was found to be 74.7%.
Taken in the same sequence, the figures for `CSc1nc(C)cc(=O)[nH]1` were 139% (inactive) and 90.7%.
The matching figures for `COC(=O)/C(C#N)=C(\NCc1ccc(Cl)cc1Cl)SC`: 99.2% (inactive) and 99.3%.
Consider `CC(=O)N1CC=C(c2ccc(O)cc2)CC1`, for which the relative growth is 37.5% (inactive). For the same molecule, the relative growth (measured here: growth at 30 °C) is 31.2%.
The matching figures for `C1=CCC(/C=N/Nc2nc3ccccc3o2)CC1` (stereo not given): 82% (inactive) and 84.9%.
With `CCOc1ccc(CNC(=O)c2ccc(CS(=O)c3ccccc3)o2)cc1` (stereo not given), the relative growth was 101% (inactive). Also, where the note is “measured here: growth at 30 °C”, the relative growth worked out at 79.9%.
Taken in the same sequence, the figures for `Oc1ccc(-n2cccc2)cc1` were 84.2% (inactive) and 92.9%.
The matching figures for `Cc1onc(-c2ccccc2)c1C(=O)Nc1cccc(C(F)(F)F)c1`: 113% (inactive) and 87.3%.
Taken in the same sequence, the figures for `O=C(Oc1ccc(Cl)cc1)c1csc(C2COc3ccccc3O2)n1` (stereo not given) were 92.8% (inactive) and 92.7%.
